TGFb inhibitor = inhibitors of TGF-b signaling. HepG2 CAGA-GFP TGF-b/SMAD3 reporter, GFP fluorescence, 18 h; TGF-beta stimulated, 500 pg/mL final. actives 1.2% (n = 410,000). Potency, µM (top dose mostly 46.1 µM), without a hit: at the top dose activity, negative = inhibition, most hits filed as inhibitors. AID 588855; also: potency is read from the fitted curve at half-maximal effect; % is scaled to controls: 0 for no effect and ±100 for the full control effect; nearly all actives have a fitted effect of over 65% in size
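Per well, imaged GFP fluorescence of HEPG2 CAGA-GFP cells gives the signal; cells get compound, then TGF-beta (500 pg/mL final), 18 h at 37 degrees C; %Activity versus -TGF-beta and +DMSO controls.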
TDP1 cell noCPT = qHTS for Inhibitors of human tyrosyl-DNA phosphodiesterase 1 (TDP1): qHTS in cells in absence of CPT. actives 15% (n = 420,000). Potency, µM (series often up to 46.2 µM), without a hit: at the top dose activity change, negative = growth inhibition, hits mostly inhibitors. DT40 Tdp1-/- hTDP1 cells, no CPT, ATP luminescence, 48 h; also: potency is read from the fitted curve at half-maximal effect; % is scaled to controls: 0 for no effect and ±100 for the full control effect; nearly all actives have a fitted effect of over 55% in size
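Compound effects on proliferation are scored in DT40 Tdp1-/-;hTDP1 cells in the absence of CPT. ATP levels (CellTiter-Glo luminescence) are recorded after a ≥48 hr, 37 °C incubation.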
TDP1 cell CPT = growth inhibition of DT40 Tdp1-/-;hTDP1 cells with camptothecin (screen for TDP1 inhibitors); chicken DT40 Tdp1-/-;hTDP1 cells + 20 nM CPT, ATP luminescence, 48 h; Potency, µM (titrated, usually from 46.2 µM), inactives show top-dose activity change, negative = growth inhibition, hits mostly inhibitors; actives 12% (n = 420,000); AID 686979; also: potency is read from the fitted curve at half-maximal effect; % is scaled to controls: 0 for no effect and ±100 for the full control effect; nearly all actives have a fitted effect of over 55% in size
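Chicken DT40 Tdp1-/- cells stably complemented with human TDP1 were seeded at 400 cells/well in medium containing 20 nM camptothecin, exposed to pin-transferred compounds, and grown at 37 °C for at least 48 hr. Viability was read as ATP luminescence.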
ASM inhibitor = blocks human secretory acid sphingomyelinase | Potency, µM (doses to about 57.5 µM), without a hit: top-dose activity change, negative = inhibition, actives largely listed as inhibitors | actives 0.006% (n = 340,000) | placental ASM, HMU-PC fluorogenic substrate, 60 min | P17405; also: potency is read from the fitted curve at half-maximal effect
Target sequence (P17405 47-631 limits assumed): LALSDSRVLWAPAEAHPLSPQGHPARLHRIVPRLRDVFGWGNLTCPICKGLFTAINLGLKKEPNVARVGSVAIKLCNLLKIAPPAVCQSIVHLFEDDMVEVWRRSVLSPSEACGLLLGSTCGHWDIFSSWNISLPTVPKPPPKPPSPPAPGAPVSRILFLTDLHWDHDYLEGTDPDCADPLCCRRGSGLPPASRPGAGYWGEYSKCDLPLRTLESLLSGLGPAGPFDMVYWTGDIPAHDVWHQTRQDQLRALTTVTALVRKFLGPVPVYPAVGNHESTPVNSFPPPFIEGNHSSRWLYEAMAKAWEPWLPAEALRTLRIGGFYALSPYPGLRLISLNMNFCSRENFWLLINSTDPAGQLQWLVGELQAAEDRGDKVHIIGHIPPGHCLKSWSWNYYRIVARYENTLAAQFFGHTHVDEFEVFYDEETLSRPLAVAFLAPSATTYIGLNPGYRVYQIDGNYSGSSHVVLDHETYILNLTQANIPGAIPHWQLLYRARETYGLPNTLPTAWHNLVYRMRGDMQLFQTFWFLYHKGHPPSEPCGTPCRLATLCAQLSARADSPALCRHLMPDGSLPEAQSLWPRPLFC
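Fluorogenic HMU-PC substrate (9 uM final) is turned over by placental ASM in 60 min at 37 C after a 10 min compound preincubation. Reaction ended by alkaline stop (pH 10), with fluorescence read at 386/447 nm.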
IL-1B inflam inh = blocks inflammasome-driven IL-1 beta release | THP-1 LPS/ATP IL-1B secretion, AlphaLISA, 16 h; hits give low values | activity change, % at 57.5 µM | actives 4.7% (n = 360,000) | AID 743279; in the data active = activity change below about -50%; inconclusive = mostly about -30% to -49%; also: % is scaled to controls: 0 for no effect and ±100 for the full control effect
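THP-1 cells pretreated 1 hr with compounds (up to 57.5 uM final), then stimulated with LPS (250 ng/mL final) plus ATP (1.25 mM final); secreted IL-1B measured by AlphaLISA after 16 hr, decreased signal indicating inhibition.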
HepG2 viability = HepG2 cytotoxicity, counter-screen for TGF-b inhibitors | HepG2 CAGA-GFP viability, ATP luminescence, 18 h | Potency, µM (doses to about 46.1 µM), for inactives: at the highest dose activity change, negative = cytotoxicity, usual class: cytotoxic | actives 0.76% (n = 410,000); also: potency is read from the fitted curve at half-maximal effect
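CellTiter-Glo luminescence gave cytotoxicity after 18 hours at 37 degrees C. The cells were HepG2 CAGA-GFP in 1% FBS DMEM, stimulated with 500 pg/mL TGF-beta after compound addition. %Activity was normalised to no-cell wells (complete cell-killing) and DMSO (no toxicity), and curves were fitted and classified.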
* hit, by the source's call; ? = inconclusive; . = not tested or not shown; ! = not confirmed by another sample; [ ] = dose if it differs, or a comment. Compounds with a hit are over-represented: about 19% of the library has one in this group of screens. Unless noted, calls follow the shape of the dose curve; as a rule, active = well fitted curve in the direction sought with a large enough effect; inconclusive = small, poorly fitted or top-dose-only effect, or another doubt; inactive = no such curve, though single readings can be large; an effect the other way counts as inactive or inconclusive.

SMILES	TGFb inhibitor	TDP1 cell noCPT	TDP1 cell CPT	ASM inhibitor	IL-1B inflam inh	HepG2 viability
COc1ccc(-n2cc(-c3ccc4c(c3)OCO4)n(CC(=O)Nc3cccc(C)c3)c2=O)cc1	-27.9%	?	23.1µM*	.	.	-20.2%
Cc1cccc(CC2C(=O)Nc3ccccc32)c1 (stereo not given)	0.0%	20.6µM*	?	.	.	-33.3%
COc1ccccc1C(=O)N1CCOc2ccc(CN3CCN(Cc4ccccn4)CC3)cc2C1	.	-4.3%	2.2%[9.04 µM]	.	.	.
COc1ccc(CCNC(=O)c2nnn(-c3cc(C)cc(C)c3)c2N)cc1OC	14.9%	?	14.6µM*	-3.3%	-2.9	-20.3%
O=C(C1CCCN(S(=O)(=O)c2ccc(F)cc2)C1)N(Cc1cccs1)C1CC1 (stereo not given)	-22.5%	18.4µM*	13µM*	0.7%	-14.4	-20.2%
CC(C)(C)CC(C)(C)N=C1Nc2ccc(Cl)cc2N[C@]12C[C@H]1CCCC(=O)N3CC[C@@H](C2)[C@@H]13	?	?	?	.	.	8.91µM*
CCc1ccc(CNc2ccc3c(c2)ncn3C(C)(C)C)cc1	?	20.6µM*	20.6µM*	-13.0%	-77.9*	-21.5%
O=C(NC(CC(=O)N1CCN(c2ccc([N+](=O)[O-])cc2)CC1)c1ccccc1)c1ccccc1Cl (stereo not given)	-22.3%	16.4µM*	?	-10.0%	-15.7	-26.9%
O=[N+]([O-])c1cc2c(cc1/C=N\NS(=O)(=O)c1ccccc1)OCO2	0.8%	?	9.2µM*	0.2%	-12.0	5.6%
CCc1ncc(/C=C2\C(=O)Nc3ccccc32)[nH]1	0.6%	-6.2%	-2.8%	-8.5%	?	-41.2%
CC1(C)CC(=O)C2=C(C1)NC(Nc1nc3ccccc3o1)=NC21CCCCC1	12.3%	23.1µM*	?	-1.1%	24.0	-17.2%
CC1CCCCN1C(=O)c1ccc2c(c1)N(Cc1ccc(Cl)cc1)C(=O)c1ccccc1S2=O (stereo not given)	?	?	?	.	.	-30.8%
COCC(=O)Nc1cc(C(=O)N2CCSCC2)cc2nc(-c3ccccc3)n(C)c12	.	-2.8%	1.2%	.	.	.
CCOC(=O)C1(Cc2cccc(F)c2)CCN(Cc2ccon2)CC1	-5.1%	?	4.1%	2.8%	8.0	0.1%
CCO[C@@H]1OC(C(=O)N2CCN(Cc3ccccc3)CC2)=C[C@H](c2ccc(C(F)(F)F)cc2)[C@H]1CCCO	12.6µM*	?	?	5.5%	-87.6*	-32.6%
Cn1nnnc1Sc1ncnc2scc(-c3ccccc3Br)c12	?	.	.	-4.2%	.	-18.7%
Cc1nn(CC(=O)Nc2ccc3c(c2)nc2n3CCN(C3CCCCC3)C2)c(=O)c2ccccc12	15.0%	?	?	11.2%	21.9	7.4%
CCN(CC)CCOC(=O)C(Cc1ccco1)Cc1cccc2ccccc12 (stereo not given)	-24.5%	?	?	-1.6%	-57.1*	-30.5%
CCc1c(C)sc2c1CCN(C(=O)Nc1cc(C)ccc1C)C2c1ccc(OC)cc1 (stereo not given)	2.6%	25.9µM*	?	.	.	-33.1%
O=C(N/C(=C\c1ccccc1)C(=O)N1CCOCC1)c1ccccc1Br	1.4%	3.2%	4.2%	2.4%	-15.6	-1.1%
O=C(NC1CCCCC1)c1cc(-c2ccccc2O)on1	1.9%	11.1%	5.0%	-4.0%	-19.7	-6.0%
CC12CCC(C1)C(C)(C)C2OC(=O)c1ccccc1C(=O)O (stereo not given)	-10.9%	-7.9%	-23.3%	6.0%	13.1	-3.0%
Cc1nn(C)c(C(=O)NC(=S)Nc2ccccc2Br)c1Cl	-8.7%	13.0%	5.3%	-3.1%	?	-28.0%
CC1(c2cc([N+](=O)[O-])cc([N+](=O)[O-])c2)CC(C)(C)N(C(=O)c2ccccc2)c2ccccc21 (stereo not given)	?	16.4µM*	23.1µM*	-5.8%	0.3	2.7%
Cc1cc(=O)n2[nH]c(N)c(N=Nc3ccccc3F)c2n1	-13.7%	16.4µM*	?	-11.7%	9.8	-21.3%
SMILES	TGFb inhibitor	TDP1 cell noCPT	TDP1 cell CPT	ASM inhibitor	IL-1B inflam inh	HepG2 viability
CCCc1cc(C(=O)Nc2c(C)nn(Cc3ccc(Cl)c(Cl)c3)c2C)no1	?	25.9µM*	13µM*	.	.	-32.5%
O=C(COC(=O)c1ccc([N+](=O)[O-])s1)c1ccc[nH]1	4.5%	0.7%	?	1.3%	17.4	-42.1%
CCOc1ccc(Nc2cc(C)nc3nc(Cc4ccc(Cl)cc4)nn23)cc1	?	-0.3%	?	.	.	-0.7%
COc1cccc(-n2c(SCc3ccccc3C)nc3c([nH]c4ccccc43)c2=O)c1	?	?	?	.	.	-29.2%
CCc1nc2nc(C)cc(Nc3cc(C)ccc3C)n2n1	3.8%	18.4µM*	?	.	.	-4.5%
COCCN(C(=O)COC(=O)CCn1c(C)csc1=O)c1c(N)n(Cc2ccccc2)c(=O)[nH]c1=O	14.0%	2.2%	2.2%	-7.8%	-11.8	-1.1%
CCc1cc[n+](/C(C(=S)Nc2cccc(C)c2)=C(/[O-])c2ccc(C)c([N+](=O)[O-])c2)cc1	-5.3%	11.6µM*	16.4µM*	-2.7%	-25.8	-3.2%
CN(c1cccc(NS(=O)(=O)c2ccccc2)c1)S(C)(=O)=O	-4.0%	-13.7%	4.1%	2.0%	7.6	-2.7%
CC1=C(/C=C/C(C)=C\C=C\C(C)=C\C(=O)O)C(C)(C)CCC1	.	25.9µM*!	-13.5%[4.12 µM]	.	.	.
COc1cc(NC(=O)c2ccc(OCc3c(C)noc3C)c(OC)c2)cc(OC)c1	5.4%	13µM*	?	-2.4%	-22.5	-3.5%
O=C(NCc1ccc(F)cc1)c1ccc2c(Cl)c3c(nc2c1)CCCC3	?	16.4µM*	?	.	.	-25.9%
O=C(Nc1ccc(SC(F)F)cc1)c1cc(-c2ccncc2)nc2ccccc12	-27.9%	20.6µM*	?	-25.7%	-13.9	2.1%
CCS(=O)(=O)Nc1ccc(-c2ccc(NS(=O)(=O)CC)c(OC)c2)cc1OC	-12.2%	?	-68.1%	9.2%	-17.2	-7.3%

Source: PubChem
